Compound activity from PubChem BioAssay.
RecA splice inh – inhibitors of M. tuberculosis RecA intein splicing; P9WHJ3; cell-free RecA intein splicing, fluorescence; inhibition, % (test concentration not listed); 0.75% of 290,000 active; AID 2221; in the data active means inhibition above about 30%
Target sequence (P9WHJ3 whole entry, looked up, canonical isoform): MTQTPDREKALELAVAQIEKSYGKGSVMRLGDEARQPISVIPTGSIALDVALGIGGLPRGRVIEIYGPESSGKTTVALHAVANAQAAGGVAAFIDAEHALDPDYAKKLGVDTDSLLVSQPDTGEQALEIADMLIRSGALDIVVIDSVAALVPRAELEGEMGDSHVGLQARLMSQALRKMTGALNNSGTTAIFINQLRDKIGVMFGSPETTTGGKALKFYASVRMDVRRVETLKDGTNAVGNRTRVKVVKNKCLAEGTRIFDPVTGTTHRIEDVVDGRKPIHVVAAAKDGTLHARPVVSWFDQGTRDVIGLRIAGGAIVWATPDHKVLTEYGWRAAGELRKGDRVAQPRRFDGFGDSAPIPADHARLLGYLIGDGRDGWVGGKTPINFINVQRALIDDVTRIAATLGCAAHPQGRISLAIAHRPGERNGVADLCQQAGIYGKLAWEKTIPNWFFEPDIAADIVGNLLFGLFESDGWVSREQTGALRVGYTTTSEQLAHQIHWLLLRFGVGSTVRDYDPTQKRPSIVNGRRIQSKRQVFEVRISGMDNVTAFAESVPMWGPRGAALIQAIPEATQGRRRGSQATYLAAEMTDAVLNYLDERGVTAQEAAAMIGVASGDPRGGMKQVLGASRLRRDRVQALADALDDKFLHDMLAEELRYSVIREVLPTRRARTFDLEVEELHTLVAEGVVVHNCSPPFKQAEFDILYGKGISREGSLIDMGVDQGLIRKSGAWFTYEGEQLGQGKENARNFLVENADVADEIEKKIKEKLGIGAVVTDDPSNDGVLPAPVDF
Mtb FBA inh – inhibitors of M. tuberculosis fructose-bisphosphate aldolase. P9WQA3. purified M. tuberculosis FBA, fluorescence read-out. inhibition, % at 1 µM. 2.3% of 360,000 active. AID 588726; in the data active means inhibition above about 27%
CCHFV vOTU inh – CCHFV vOTU protease inhibition; 0.55% of 370,000 active; Pep-AMC fluorescence; AID 651958; inhibition, % at 11.5 µM
GDH-TPI inh – inhibits GDH-TPI coupling enzymes, artifact for Mtb FBA screen; GDH-TPI coupled enzyme counterscreen, NADH absorbance; inhibition, % at 4.8 µM; 1.2% of 360,000 active
Each line names hits and unclear results; the compound was inactive in the other large screens. An excerpt weighted towards active compounds, which were near 4.2% of everything screened. Unless noted, no stated cut-off is given here; in the data, active means inhibition above about 30%; inactive means the rest.

O=C(O)c1ccccc1Sc1ncnc2sccc12	none
O=c1cc(CN2CCN(Cc3ccccc3)CC2)c2ccc(O)cc2o1	Mtb FBA inh 153
CC(NC(=O)/C(C#N)=C/c1ccc(C(=O)O)cc1)c1ccccc1 (centres undefined)	GDH-TPI inh 38
Cc1cc(Nc2ccc(F)cc2)c2ccccc2n1	none (no result: RecA splice inh)
O=C(O)COc1ccc(/C=N/NC(=O)/C(=C/C=C/c2ccccc2)NC(=O)c2ccccc2)cc1	GDH-TPI inh 55
Cc1cc(/C=C2/NC(=O)NC2=O)c(C)n1-c1ccccn1	none
CCCc1cc(C(=O)Cc2ccc(F)cc2)c(O)cc1O	GDH-TPI inh 32.1
CS(=O)(=O)Nc1ccc(C2=NN(C(=O)CCCC(=O)O)C(c3cccs3)C2)cc1 (centres undefined)	Mtb FBA inh active
CCOc1ccc(CCNC(=O)COC(=O)CSc2ccc(C)cc2)cc1OCC	none (no result: RecA splice inh)
Cn1cc(C(=O)N/N=C/C(Br)=C/c2ccccc2)ccc1=O	GDH-TPI inh 44
Cc1cc(C)cc(NC(=O)CSc2nc(=O)n(CCCN3CCOCC3)c3c2CCCC3)c1	none
CCOC(=O)c1c(C)oc2c1c(C=NCCO)c(O)c1ccccc12	RecA splice inh 46
CCOC(=O)C1CC2=C(CC(C)(C)CC2=O)N(CCOC)C1=O (centres undefined)	none (no result: RecA splice inh)
COCC(=O)Nc1nnc(-c2cccs2)s1	none
Cc1cccn2c(=O)c3cc(C(=O)NCC4CCCO4)c(=N)n(CC4CCCO4)c3nc12 (centres undefined)	Mtb FBA inh active (no result: RecA splice inh)
COc1ccc(CN2CCC(C(=O)Nc3ccc(Oc4cccnc4)cc3)CC2)c(C)c1C	none
COc1ccc(/C=N\Nc2ccccn2)c(OC)c1	GDH-TPI inh 36
CCN(CC)c1ccc(-c2nc3cnccc3n2C)cc1	GDH-TPI inh 31
O=C1C(=O)N(CCS(=O)(=O)c2ccccc2)c2ccc(F)cc21	none
CCOc1cc(/C=N/NC(=O)c2ccc3c(c2)OCCO3)cc(Br)c1O	GDH-TPI inh 40.6
COc1ccc(Oc2nc3c(C)cccn3c(=O)c2/C=C(\C#N)C(N)=O)cc1	none
N/C(=N\N=C/c1ccc(-c2ccc(O)c(C(=O)O)c2)o1)N[N+](=O)[O-]	GDH-TPI inh 58.3
CCCc1cc(C(=O)Cc2nc3ccccc3s2)c(O)cc1O	GDH-TPI inh 37.8
COC(=O)CCCC1=CC2=C(c3ccccc3)C(=O)C(C)(OC(=O)C3CCCC3)C(=O)C2=CN1CCCCO (centres undefined)	RecA splice inh 39.2
Cc1ccc(/C=N/Nc2nc3ccccc3[nH]2)s1	GDH-TPI inh 39.3
Cc1ccc(S[C@@H](CCN2CC[C@H](C(C)(C)C)CCC2=O)c2ccccc2)cc1	none
CCOC(=O)c1[nH]c(=O)[nH]c1CNc1ccccc1C#N	none
CCN(CC)Cc1c(O)ccc2c(-c3ccccc3)cc(=O)oc12	none
COC(=O)/C=C1\S/C(=N/N=C/c2ccc(Cl)cc2)NC1=O	GDH-TPI inh 35.2
Cc1nc2sc(-c3ccccc3)cc2c(=O)[nH]1	none
CCn1c(SCCN2CCCCC2)nc2c1c(=O)n(C)c(=O)n2C	none (no result: RecA splice inh)
Cc1cc(=O)c2ccc(C(F)(F)F)cc2[nH]1	none
CCOC(=O)c1nn(-c2ccccc2)c(=O)c2c(N)scc12	CCHFV vOTU inh 37 (no result: RecA splice inh)
CC(=O)COc1ccc2cc(-c3ccccc3)c(=O)oc2c1	Mtb FBA inh active, GDH-TPI inh 40.1
Cc1ccc(NC(=O)C2CC(=O)N/C(=N/N=C/c3ccco3)S2)cc1 (centres undefined)	GDH-TPI inh 44
COCCNC(=O)/C(C#N)=C/c1c(N2CCN(C)CC2)nc2ccccn2c1=O	Mtb FBA inh 192
CCc1ccc(/C=C2\Oc3c(ccc(O)c3CN3CCN(CCO)CC3)C2=O)cc1	GDH-TPI inh 35
Cn1cc(C(=O)N/N=C/C=C/c2ccccc2)ccc1=O	GDH-TPI inh 40
CC(=O)/C(=N\Nc1ccc(C)cc1)N1CCOCC1	GDH-TPI inh 31.1
Cc1cccc(-c2nc(C#N)c(N3CCCCCC3)o2)c1	Mtb FBA inh 139
Cn1c(SCC(=O)NC2CCCCC2)nnc1C(F)(F)F	none (no result: RecA splice inh)
C/C(=N\Nc1nncc2ccccc12)c1cccc(OC(F)F)c1	none
COc1c2ccoc2nc2c(OC)c(O)ccc12	none
CCOC(=O)c1cc2c(nc1N)CC(C)(CC)OC2 (centres undefined)	Mtb FBA inh 111.9
O=C(NCc1cccs1)c1cc(-c2ccccc2)nc2ccccc12	none
O=C(CSc1ncn[nH]1)Nc1ccc(OCc2ccccc2)cc1	none
COc1ccc2ccc(OC)c(/C=N/NC(=O)c3cc4ccccc4o3)c2c1	GDH-TPI inh 31.6 (no result: RecA splice inh)
COc1ccc(/C=C(/NC(=O)c2ccco2)C(=O)Nc2ccc(C(=O)O)cc2)cc1	none
CCn1c(SCC(=O)c2ccccc2)nc2sc3c(c2c1=O)CCN(C)C3	none
CCN(CC(=O)Nc1ccc(NC(C)=O)cc1)C(=O)/C=C/c1ccccc1	none
O=C(O)c1ccc(N/N=C/c2ccc(-c3cc(Cl)ccc3Cl)o2)cc1	none
COc1ccccc1-n1c(O)c(C=Nc2c(C)n(C)n(-c3ccccc3)c2=O)c(=O)[nH]c1=O	GDH-TPI inh 36.6
O=c1c2c3c(sc2[nH]c(=S)n1Cc1ccco1)CCC3	none
N#CCC(=O)N/N=C/c1cn(Cc2ccccc2C#N)c2ccccc12	none (no result: RecA splice inh)
NC1=NC(=O)C(=Cc2ccccc2)S1	GDH-TPI inh 31 (no result: RecA splice inh)
O=C(c1ccco1)N1N=C(c2cccs2)CC1c1cc([N+](=O)[O-])ccc1O (centres undefined)	GDH-TPI inh 45
[O-][n+]1cccc2c(Br)cc(Br)c(O)c21	none
O=C(/C=C/c1cccs1)NC(=S)Nc1ccc(C(=O)O)cc1	GDH-TPI inh 74.0
Cc1cccn2c(=O)c3cc(C(=O)NC4CCCC4)c(=N)n(CC4CCCO4)c3nc12 (centres undefined)	Mtb FBA inh active
O=C(N/N=C/c1ccc2c(c1)OCO2)c1ccc2ccccc2n1	GDH-TPI inh 32.2
Cc1cc2c(c(=O)o1)[C@@]1(C(=O)N(C)c3ccccc31)C1=C(CCCC1=O)O2	none (no result: RecA splice inh, Mtb FBA inh, GDH-TPI inh)
COC(=O)c1ccc(N=NNc2ccccc2)cc1	none
CC(=O)NC1C(=O)N(CCN2CCOCC2)c2ccc(Br)cc21 (centres undefined)	RecA splice inh 50.9
COc1cc(OC)c(/C=N/NC(=O)c2ccncc2)c(OC)c1	none
CCn1c(=O)c([N+](=O)[O-])c(Cl)c2ccccc21	RecA splice inh 40.7 (no result: CCHFV vOTU inh)
CCN(CC)CCn1c(-c2ccc(C)cc2)nc(=S)c2c1CC(C)(C)OC2	GDH-TPI inh 32
COC1=CC2(O)CCCC2=CC1=O (centres undefined)	Mtb FBA inh 150
Cc1cc(C)cc(N(C(=O)CNC(=O)c2ccco2)C(C(=O)NC2CCCCC2)c2cccnc2)c1 (centres undefined)	none
COc1ccc(/C=C2\SC(=O)N(CC(=O)NC3C=CS(=O)(=O)C3)C2=O)cc1 (centres undefined)	GDH-TPI inh 48
CCOC(=O)C1(C)CCN1C(=O)c1ccc(OC)c(F)c1 (centres undefined)	none (no result: RecA splice inh)
COc1ccc(S(=O)(=O)c2c(N)n(Cc3ccco3)c3nc4ccccc4nc23)cc1	Mtb FBA inh 50.8
C(=C\c1ccccc1)/C=N/Nc1nc2ccccc2[nH]1	GDH-TPI inh 39.4
CCc1cc2c(=O)c(-c3nc4ccccc4n3C)c(C)oc2c(CN2CCN(CCO)CC2)c1O	GDH-TPI inh 35
